In PubChem BioAssay AID1159580 (chemical genetic matrix, 2015):
Where “and” joins values, the source holds several entries; their conditions need not be identical. Identical values can stand only once. Out of some 5,500 compounds screened, about 2,000 (36%) were called active. About 18% were inconclusive and are not listed. No stated cut-off is given here; in the data, active means normalized growth mostly below about 0.91 (no sharp cut-off); inconclusive means no clear call, values can overlap the other calls; inactive means mostly above about 0.92. The list shows a part of the results.

Test: chemical genetic growth profiling, strain panel (AID 1159580);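 further: tested at 20 µM; growth read once vehicle control cultures reached saturation at 30 °C; 1 = growth at the plate median or of vehicle wells; lower values mean less growth of the strain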
Conditions: growth OD

Measured: normalized growth

Cn1c(=O)c2[nH]cnc2n(C)c1=O
inactive: S. cerevisiae deletion strains, locus YJR066W, strain TOR1, active compounds read low 0.959 | S. cerevisiae deletion strains, locus YKL009W, strain mrt4, active compounds read low 0.98 | S. cerevisiae deletion strains, locus YKL068W, active compounds read low 0.992 | S. cerevisiae deletion strains, locus YKL085W, strain MDH1 (second series), active compounds read low 0.982 | S. cerevisiae deletion strains, locus YKL085W, strain MDH1, active compounds read low 0.982 | S. cerevisiae deletion strains, locus YKL160W, strain elf1, active compounds read low 1.04 | S. cerevisiae deletion strains, locus YKL190W, strain CNB1, active compounds read low 0.996 | S. cerevisiae deletion strains, locus YKR001C, strain vps1, active compounds read low 0.971 | S. cerevisiae deletion strains, locus YKR026C, strain gcn3, active compounds read low 1.01 | S. cerevisiae deletion strains, locus YKR091W, strain srl3, active compounds read low 1.02 | S. cerevisiae deletion strains, locus YLL001W, strain dnm1, active compounds read low 1.01 | S. cerevisiae deletion strains, locus YLL026W, active compounds read low 1.02 | S. cerevisiae deletion strains, locus YLL041C, strain sdh2, active compounds read low 1.01 | S. cerevisiae deletion strains, locus YLR027C, strain aat2, active compounds read low 1.02 | S. cerevisiae deletion strains, locus YLR039C, strain RIC1, active compounds read low 0.982 | S. cerevisiae deletion strains, locus YLR058C, strain SHM2, active compounds read low 0.988 | S. cerevisiae deletion strains, locus YLR102C, strain apc9, active compounds read low 0.977 | S. cerevisiae deletion strains, locus YLR113W, strain HOG1, active compounds read low 0.99 | S. cerevisiae deletion strains, locus YLR221C, strain rsa3, active compounds read low 1.02 | S. cerevisiae deletion strains, locus YLR258W, strain gsy2, active compounds read low 1.02 | S. cerevisiae deletion strains, locus YLR262C, strain YPT6 (second series), active compounds read low 1 | S. cerevisiae deletion strains, locus YLR262C, strain YPT6, active compounds read low 0.993 | S. cerevisiae deletion strains, locus YLR268W, strain sec22, active compounds read low 0.941 | S. cerevisiae deletion strains, locus YLR320W, strain mms22, active compounds read low 1.01 | S. cerevisiae deletion strains, locus YLR330W, strain CHS5, active compounds read low 0.992 | S. cerevisiae deletion strains, locus YLR342W, strain FKS1 (second series), active compounds read low 0.99 | S. cerevisiae deletion strains, locus YLR342W, strain FKS1, active compounds read low 1.02 | S. cerevisiae deletion strains, locus YLR357W, strain rsc2, active compounds read low 1.01 | S. cerevisiae deletion strains, locus YLR370C, strain arc18, active compounds read low 1.03 | S. cerevisiae deletion strains, locus YLR371W, strain rom2, active compounds read low 0.968 | S. cerevisiae deletion strains, locus YLR384C, strain iki3, active compounds read low 1.01 | S. cerevisiae deletion strains, locus YLR418C, strain cdc73, active compounds read low 0.971 | S. cerevisiae deletion strains, locus YML016C, strain PPZ1, active compounds read low 0.989 | S. cerevisiae deletion strains, locus YML032C, strain rad52, active compounds read low 0.971 | S. cerevisiae deletion strains, locus YML120C, strain ndi1, active compounds read low 1.02 | S. cerevisiae deletion strains, locus YML124C, strain tub3, active compounds read low 0.969 | S. cerevisiae deletion strains, locus YMR058W, strain fet3, active compounds read low 1.02 | S. cerevisiae deletion strains, locus YMR078C, strain ctf18, active compounds read low 0.975 | S. cerevisiae deletion strains, locus YMR125W, strain sto1, active compounds read low 1.01 | S. cerevisiae deletion strains, locus YMR129W, active compounds read low 1.01 | S. cerevisiae deletion strains, locus YMR205C, strain PFK2, active compounds read low 1.04 | S. cerevisiae deletion strains, locus YMR223W, strain ubp8, active compounds read low 0.984 | S. cerevisiae deletion strains, locus YMR231W, strain pep5, active compounds read low 1.02 | S. cerevisiae deletion strains, locus YMR263W, strain SAP30, active compounds read low 0.996 | S. cerevisiae deletion strains, locus YMR307W, strain GAS1, active compounds read low 0.992 | S. cerevisiae deletion strains, locus YNL067W, strain RPL9B, active compounds read low 0.993 | S. cerevisiae deletion strains, locus YNL071W, strain lat1, active compounds read low 1.03 | S. cerevisiae deletion strains, locus YNL128W, strain TEP1, active compounds read low 0.985 | S. cerevisiae deletion strains, locus YNL153C, strain GIM3, active compounds read low 0.988 | S. cerevisiae deletion strains, locus YNL175C, strain NOP13, active compounds read low 0.995 | S. cerevisiae deletion strains, locus YNL183C, strain NPR1, active compounds read low 0.955 | S. cerevisiae deletion strains, locus YNL197C, strain WHI3, active compounds read low 1 | S. cerevisiae deletion strains, locus YNL209W, strain ssb2, active compounds read low 1.02 | S. cerevisiae deletion strains, locus YNL224C, strain SQS1, active compounds read low 0.99 | S. cerevisiae deletion strains, locus YNL233W, strain BNI4, active compounds read low 0.993 | S. cerevisiae deletion strains, locus YNL248C, strain rpa49, active compounds read low 1.05 | S. cerevisiae deletion strains, locus YNL250W, strain rad50, active compounds read low 0.979 | S. cerevisiae deletion strains, locus YNL271C, strain bni1, active compounds read low 0.967 | S. cerevisiae deletion strains, locus YNL298W, strain CLA4, active compounds read low 0.965 | S. cerevisiae deletion strains, locus YNL307C, strain MCK1, active compounds read low 0.971 | S. cerevisiae deletion strains, locus YNL322C, strain KRE1 (second series), active compounds read low 1.01 | S. cerevisiae deletion strains, locus YNR049C, strain mso1, active compounds read low 1.02 | S. cerevisiae deletion strains, locus YNR052C, strain pop2, active compounds read low 0.971 | S. cerevisiae deletion strains, locus YOL006C, strain TOP1, active compounds read low 1.01 | S. cerevisiae deletion strains, locus YOL012C, strain htz1 0.812 | S. cerevisiae deletion strains, locus YOL147C, strain pex11, active compounds read low 0.973 | S. cerevisiae deletion strains, locus YOR001W, strain rrp6, active compounds read low 0.994 | S. cerevisiae deletion strains, locus YOR061W, strain CKA2, active compounds read low 0.988 | S. cerevisiae deletion strains, locus YOR069W, strain VPS5, active compounds read low 0.982 | S. cerevisiae deletion strains, locus YOR070C, strain gyp1, active compounds read low 1.04 | S. cerevisiae deletion strains, locus YOR080W, strain dia2, active compounds read low 1 | S. cerevisiae deletion strains, locus YOR083W, strain WHI5 (second series), active compounds read low 1.01 | S. cerevisiae deletion strains, locus YOR083W, strain WHI5, active compounds read low 1.03 | S. cerevisiae deletion strains, locus YOR106W, strain vam3, active compounds read low 1.05 | S. cerevisiae deletion strains, locus YOR136W, strain idh2, active compounds read low 0.986 | S. cerevisiae deletion strains, locus YOR144C, strain elg1, active compounds read low 0.981 | S. cerevisiae deletion strains, locus YOR184W, strain ser1, active compounds read low 0.97 | S. cerevisiae deletion strains, locus YOR231W, strain MKK1, active compounds read low 0.979 | S. cerevisiae deletion strains, locus YOR265W, strain rbl2, active compounds read low 1.01 | S. cerevisiae deletion strains, locus YOR270C, strain vph1, active compounds read low 1.05 | S. cerevisiae deletion strains, locus YOR290C, strain snf2, active compounds read low 1.05 | S. cerevisiae deletion strains, locus YOR316C, strain cot1, active compounds read low 0.969 | S. cerevisiae deletion strains, locus YPL051W, strain arl3, active compounds read low 1.04 | S. cerevisiae deletion strains, locus YPL078C, strain atp4, active compounds read low 1.04 | S. cerevisiae deletion strains, locus YPL106C, strain sse1, active compounds read low 1.05 | S. cerevisiae deletion strains, locus YPL240C, strain hsp82, active compounds read low 1.02 | S. cerevisiae deletion strains, locus YPL241C, strain CIN2, active compounds read low 0.992 and 1 | S. cerevisiae deletion strains, locus YPL256C, strain CLN2, active compounds read low 0.97 | S. cerevisiae deletion strains, locus YPR119W, strain clb2, active compounds read low 0.986 | S. cerevisiae deletion strains, locus YPR141C, strain kar3, active compounds read low 0.961 | S. cerevisiae deletion strains, locus YPR163C, strain tif3, active compounds read low 0.965 | S. cerevisiae deletion strains, locus YPR167C, strain met16, active compounds read low 0.977 | S. cerevisiae deletion strains, strain wtn01, active compounds read low 0.953 | S. cerevisiae strains, strain wild type, active compounds read low 1
